Some test systems named below: NCI-H23 lung; NCI-H226 lung; NCI-H322M lung; HOP-62 NSCLC; NCI-H460 lung; NCI-H522 lung; A549/ATCC NSCLC; 786-0 renal; COLO 205 colon; DU-145 prostate; K-562 leukemia; MALME-3M melanoma; MDA-MB-231 breast; SF-268 CNS; SF-295 CNS; SF-539 CNS; UACC-257 melanoma.
Common to all, as to assay: NCI-60 one-dose screen, 48 h (100 = growth as untreated, 0 = no growth, -100 = all killed)
For the next assay, the system named is HOP-92 NSCLC. The note with it: 10 µM unless noted.
For another assay, the system named is RXF 393 renal. The note with it: 10 µM unless noted.
A further assay relates to M14 melanoma. The note with it: 10 µM unless noted.

The results in this text go back to PubChem BioAssay (NCI).

Structures are written as SMILES. Values joined by “and” are separate entries in the source; they are usually repeats but may differ in a detail not shown here. Equal entries are not always repeated. The panel holds about 83,000 compounds, 20% with a hit somewhere; the sample as a whole holds those more often.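 Note: values are percent growth. 100 is the growth of untreated cells, values between 100 and 0 indicate rising inhibition; between -100 and 0 indicates cell death.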 A number with no mark means an inactive call. Active and inactive are the calls of the source. How the source made its calls: active means growth percent below 10; inactive means the rest.

Regarding `O=[N+]([O-])c1ccc(/C=N\NC(=S)Nc2ccc(F)cc2)cc1`, the growth in the assay with NCI-H23 lung (10 µM unless noted) was 101% and 88.3%; in the assay on NCI-H226 lung (10 µM unless noted), 105% and 91.1%; in the assay on NCI-H322M lung (10 µM unless noted), 86.6% and 97.9%; with HOP-62 NSCLC (10 µM unless noted), 105% and 94.6%; with NCI-H460 lung (10 µM unless noted), 95.3% and 87%; in the assay on HOP-92 NSCLC, 107% and 75.7%. The growth was 95% and 104% in the assay with NCI-H522 lung (10 µM unless noted); 82.1% and 90.9% with A549/ATCC NSCLC (10 µM unless noted); 105% and 98.5% in the assay on 786-0 renal (10 µM unless noted); 104% and 103% in the assay on COLO 205 colon (10 µM unless noted); 102% and 87.1% with DU-145 prostate (10 µM unless noted); 104% in the assay with K-562 leukemia (10 µM unless noted). The growth in the assay with MALME-3M melanoma (10 µM unless noted) is 92.6%; in the assay with MDA-MB-231 breast (10 µM unless noted), 77.5% and 77.6%; with RXF 393 renal it was 98% and 105%; in the assay on SF-268 CNS (10 µM unless noted) it was 102% and 99.8%; with SF-295 CNS (10 µM unless noted) it was 102%; in the assay on SF-539 CNS (10 µM unless noted) it was 102% and 58.6%. The growth in the assay on UACC-257 melanoma (10 µM unless noted) is 91.4% and 104%; with M14 melanoma, 113% and 96.8%.

As for `CC(C)(C)c1cc(NC(=O)Cc2ccc(-c3cnc4cc(-c5cnn(CCN6CCOCC6)c5)ccc4n3)cc2)no1`, the growth in the assay on NCI-H23 lung (10 µM) was 26.4%; in the assay on NCI-H23 lung (30 µM), 27.3%; in the assay with NCI-H226 lung (10 µM) it was 10%; in the assay with NCI-H226 lung (30 µM), 13.7%; in the assay on NCI-H322M lung (10 µM) it was 24.9%; in the assay on NCI-H322M lung (30 µM), 26.1%. Further, the growth is 17.1% with HOP-62 NSCLC (10 µM); 34.4% with HOP-62 NSCLC (30 µM); 11% in the assay with NCI-H460 lung (10 µM); 13% with NCI-H460 lung (30 µM); 20% in the assay on NCI-H522 lung (10 µM); 27% in the assay on NCI-H522 lung (30 µM). The growth is 24.3% in the assay with A549/ATCC NSCLC (10 µM); 20.8% in the assay with A549/ATCC NSCLC (30 µM); 18% with 786-0 renal (10 µM); 21.7% with 786-0 renal (30 µM); 9.61% (active) in the assay on COLO 205 colon (10 µM); 20.5% in the assay on COLO 205 colon (30 µM). Also, the growth was 23.7% in the assay with DU-145 prostate (10 µM); 19.8% with DU-145 prostate (30 µM); 2.41% (active) with K-562 leukemia (10 µM); -1.34% (active) in the assay with K-562 leukemia (30 µM); -5.96% (active) with MALME-3M melanoma (10 µM); -9.19% (active) in the assay with MALME-3M melanoma (30 µM). For the same compound, the growth in the assay on MDA-MB-231 breast (10 µM) is 9.54% (active); in the assay on MDA-MB-231 breast (30 µM), 14.9%; in the assay with RXF 393 renal, -20.5% (active); in the assay with SF-268 CNS (10 µM), 19.9%; with SF-268 CNS (30 µM), 24.7%; in the assay on SF-295 CNS (10 µM), 21.4%. The growth in the assay with SF-295 CNS (30 µM) was 15.4%; in the assay on SF-539 CNS (10 µM) it was -5.64% (active); in the assay with SF-539 CNS (30 µM), -9.45% (active); with UACC-257 melanoma (10 µM), 27.1%; with UACC-257 melanoma (30 µM) it was 31%; with M14 melanoma, 15%.

As for `CCOc1ccc2c(S(=O)(=O)O)cccc2c1[N+](=O)[O-]`, the growth was 94.5% and 102% in the assay with NCI-H23 lung (10 µM unless noted); 97.1% and 94% in the assay on NCI-H226 lung (10 µM unless noted); 102% and 104% with NCI-H322M lung (10 µM unless noted); 102% and 105% with HOP-62 NSCLC (10 µM unless noted); 99.1% and 105% in the assay with NCI-H460 lung (10 µM unless noted); 104% and 78.3% with HOP-92 NSCLC. Moreover, the growth in the assay with NCI-H522 lung (10 µM unless noted) is 99.7% and 122%; in the assay on A549/ATCC NSCLC (10 µM unless noted), 97.2% and 101%; in the assay with 786-0 renal (10 µM unless noted), 113% and 111%; in the assay on COLO 205 colon (10 µM unless noted) it was 107% and 103%; with DU-145 prostate (10 µM unless noted), 104% and 116%; with K-562 leukemia (10 µM unless noted), 101% and 88.4%. The growth is 106% and 101% in the assay on MALME-3M melanoma (10 µM unless noted); 106% and 110% in the assay with MDA-MB-231 breast (10 µM unless noted); 114% and 100% with RXF 393 renal; 99.1% and 96.2% in the assay with SF-268 CNS (10 µM unless noted); 104% and 107% in the assay with SF-295 CNS (10 µM unless noted); 102% and 107% in the assay with SF-539 CNS (10 µM unless noted). Moreover, the growth in the assay on UACC-257 melanoma (10 µM unless noted) was 114% and 100%; in the assay on M14 melanoma, 108% and 99.6%.

Turning to `CC[N+](CC)(CC(=O)Nc1c(C)cccc1C)Cc1ccccc1`, the growth in the assay with NCI-H23 lung (10 µM unless noted) is 85.4% and 99.4%; with NCI-H226 lung (10 µM unless noted) it was 87% and 97.8%; with NCI-H322M lung (10 µM unless noted), 110% and 93.8%; in the assay with HOP-62 NSCLC (10 µM unless noted), 85.2% and 93.2%; with NCI-H460 lung (10 µM unless noted), 100% and 101%; in the assay on HOP-92 NSCLC, 112% and 90.7%. In addition, the growth was 92% with NCI-H522 lung (10 µM unless noted); 106% and 98.5% with A549/ATCC NSCLC (10 µM unless noted); 103% in the assay on 786-0 renal (10 µM unless noted); 103% in the assay with COLO 205 colon (10 µM unless noted); 101% with DU-145 prostate (10 µM unless noted); 94.7% with K-562 leukemia (10 µM unless noted). In addition, the growth with MALME-3M melanoma (10 µM unless noted) was 96.3% and 89.9%; in the assay with MDA-MB-231 breast (10 µM unless noted), 75.7% and 97.2%; with RXF 393 renal, 92.8% and 106%; with SF-268 CNS (10 µM unless noted), 91.9% and 104%; in the assay with SF-295 CNS (10 µM unless noted), 104% and 101%; in the assay on SF-539 CNS (10 µM unless noted), 111% and 102%. Further, the growth is 92.2% in the assay on UACC-257 melanoma (10 µM unless noted); 95.3% and 100% in the assay with M14 melanoma.
